Assay results published in PubChem BioAssay (NCI).
About 83,000 compounds went through this panel and 20% of them were active in at least one assay; those are over-represented in the sample as a whole.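 Cells were grown in 96-well plates and exposed to the test compound at a single concentration for 48 hours; results are reported as percent growth, with values below 10 considered active.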 Activity calls are given as the source filed them.

What follows are compounds tested on SR leukemia (assay: NCI-60 one-dose screen, 48 h (100 = growth as untreated, 0 = no growth, -100 = all killed)). Conditions: 10 µM.

SMILES	growth
COc1ccc(-c2nn(-c3cccc(Cl)c3)cc2-c2cc(-c3ccccc3)[nH]c(=O)c2C#N)cc1	64.8% (inactive)
CC(C)(C)OC(=O)N1CCc2c(sc3ncnc(N/N=C/c4ccccc4Br)c23)C1	39.4% (inactive)
COc1ccc(-c2nn(-c3cccc(Cl)c3)cc2-c2nc(N)[nH]c(=O)c2C#N)cc1	19.3% (inactive)
COc1ccc(-c2cc(-c3ccc(Cl)cc3)nc(SCCCC(=O)NO)n2)cc1	22.8% (inactive)
COc1ccc(-c2nn(-c3cccc(Cl)c3)cc2-c2c(C#N)c(=O)n3[nH]c(-c4ccccc4)nc3c2C#N)cc1	71.2% (inactive)
Cc1ccc(-n2c(C)nn3c(=O)c4c5c(sc4nc23)CN(C)CC5)cc1	104% (inactive)
CCn1c(CSc2nc3ccccc3c(=O)n2CCc2ccccc2)n[nH]c1=S	73.1% (inactive)
COc1cc2cc(Oc3ccc(NC(=O)Nc4ccc(Cl)c(Cl)c4)cc3)c(C)nc2cc1OC	18% (inactive)
CCOC(=O)c1sc2ncnc(Nc3ccc4c(cnn4C(=O)Nc4ccc(C)c(Cl)c4)c3)c2c1C	79.2% (inactive)
CN1CCc2c(sc3nc4n(-c5ccc(Cl)cc5)c(=O)[nH]n4c(=O)c23)C1	97.6% (inactive)
COc1cc2c3c(n(C4CCN(C)CC4)c(=O)c2cc1OC)-c1cc2c(cc1C3=O)OCO2	7.92% (active)
CCOC(=O)CSc1nc(-c2cc(OC)ccc2OC)cc(-c2ccc(OC)cc2)c1C#N	69.7% (inactive)
CC(C)N(CCOc1ccc(-c2nc3sccn3c2-c2ccnc(S(C)(=O)=O)n2)cc1)C(C)C	74.4% (inactive)
